# Source: PubChem BioAssay (Sanford-Burnham Center for Chemical Genomics)
# Compounds with a hit are over-represented: about 2.5% of the library has one in this group of screens.
# hiPSC survival: enhancers of single-cell hiPSC survival, primary screen, ATPlite luminescence; actives 0.044% (n = 360,000); survival enhancement, % at 20 µM; 100% = ROCK inhibitor wells, 0% = DMSO; in the data active = survival enhancement above about 18%;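 note: cells exposed to compounds for 16 hours before the ATP read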
# CRFR2-BP ag: agonists of CRF-BP/CRF-R2 complex, primary screen, cell-based, HEK293, calcium dye fluorescence, uHTS; activation, % at 13.2 µM; CRF-binding protein / CRF receptor 2 complex (human); calcium dye fluorescence (FLIPR); percent of saturating CRF peptide response; actives 0.46% (n = 350,000);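 active = activation of at least 50%, plus an integration ratio under a set limit after plate pattern correction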;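 note: plate controls were neutral control wells without compound for no effect and CRF at EC100 for full effect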
# SKN-1 inh: suppressors of acrylamide-induced Pgst-4::GFP reporter in worms, primary screen, SKN-1 inhibitor project, whole organism, uHTS, GFP/RFP fluorescence ratio, strain VP596. C. elegans VP596 Pgst-4::GFP/RFP ratio, 24 h. inhibition, % at 21.8 µM. actives 0.49% (n = 360,000). AID 624304, 2012;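 active = interference check ratio from 0.5 to 1.5 plus GFP to RFP signal ratio inhibition reaching or exceeding a fixed threshold, cut at about 30% in these data, passing the limit was not always enough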
# H9c2 TAG inh: inhibitors of triacylglycerol accumulation, primary screen, cell-based, uHTS, fluorescence, H9c2; H9c2 cells, Nile Red lipid (TAG) fluorescence; cells loaded with 200 µM oleic acid; inhibition, % at 12.5 µM; actives 0.66% (n = 230,000); AID 651582, 2012;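 active = pattern-corrected inhibition of lipid staining of at least 50% with the nuclear-stain viability signal not falling by more than 50%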;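 note: 0% = DMSO wells and 100% = triacsin C control wells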
# CRFR2-BP antag: antagonists of CRF-BP/CRF-R2 complex, primary screen, cell-based, HEK293, calcium dye fluorescence, uHTS; AID 588475, 2011; CRF-induced calcium fluorescence; actives 0.59% (n = 350,000); inhibition, % at 11.8 µM;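 active = inhibition of the ligand-induced calcium signal above about 50% at the single tested concentration, limit read from the data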
# Cardio protect: cardioprotection against H2O2-induced cell death, primary screen, uHTS, H9c2 cells, ATPLite luminescence | H9c2 cardiomyocytes, H2O2 injury protection, 2 h | protection from H2O2 cell death, % at 20 µM | actives 0.63% (n = 360,000) | AID 588492, 2011;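 active = compounds giving at least 50% protection of heart cells from peroxide-induced death in the single-dose screen, raw or plate-pattern-corrected value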;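 note: 0% = DMSO wells with peroxide and 100% = DMSO wells without peroxide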
# * = called active by the depositor; / = no result given.
SMILES,hiPSC survival,CRFR2-BP ag,SKN-1 inh,H9c2 TAG inh,CRFR2-BP antag,Cardio protect
O=C(CCc1nc2ccccc2c(=O)[nH]1)Nc1nc(-c2cccs2)cs1,0,7,2,17,-11,65*
CCCCN(C)C(=O)c1nc2ccccn2c1CN1CCN(C/C=C/c2ccccc2)CC1,-2,-2,15,-11,-14,3
Cc1ccccc1S(=O)Cc1ccc(C(=O)N2CCN(C(=O)c3ccco3)CC2)o1 (stereo unspecified),0,0,35*,/,9,0
O=C(N/N=C/c1ccc(-c2cccc([N+](=O)[O-])c2)o1)c1ccccc1O,3,-3,14,0,12,35
COCCNC(=O)CC(c1ccccc1)c1ccccc1,4,-1,36*,/,-9,-3
N#Cc1c(Nc2ccccc2)[n+]([O-])c2ccc(Cl)cc2[n+]1[O-],-2,7,10,6,-4,5
CCc1ccc(O)c(N=Cc2ccccc2O)c1,-1,-1,10,/,-15,44
C[C@H](CO)N1C[C@H](C)[C@@H](CN(C)C(=O)Nc2ccc(C(F)(F)F)cc2)Oc2c(NC(=O)Nc3ccccc3)cccc2C1=O,1,2,19,19,-7,14
CC1=NOC(=O)/C1=C\c1ccc(-c2cccc(Cl)c2)o1,-3,64*,-1,7,-44,-22
Cc1ccc(/C=N/NC(=O)c2c(-c3ccccc3)noc2C)c(O)c1,0,/,3,28,/,54*
CC(NC(=O)Cn1nc(C(=O)O)c2ccccc2c1=O)c1ccccc1 (stereo unspecified),0,-1,-33,-5,9,81*
C[C@@H](NC(=O)c1nc[nH]c1C(=O)NCC(=O)OCc1ccccc1)c1ccccc1,2,1,-9,-2,1,92*
Cc1nc2ccc(Cl)cc2c(-c2ccccc2)c1C(=O)N(C)C,0,-1,2,/,14,-6
CC1(c2ccc(Cl)cc2)NC(=O)N(CC(=O)N2CCc3ccccc3C2)C1=O (stereo unspecified),1,13,-4,4,-21,-2
COc1cccc2cc(-c3nnc(SCC(=O)Nc4nc(C)cs4)n3C)oc12,8,-2,-11,33,-12,69*
COc1ccc(/C=C2\SC(=S)N(CCC(=O)Nc3ccccc3C(=O)O)C2=O)cc1,-1,0,18,/,16,-4
O=C1c2ccccc2C(c2nnnn2-c2ccc3ccccc3c2)N1C1CC1 (stereo unspecified),0,/,7,/,/,/
COc1cc(C2C(C#N)=C(N)Oc3cc(N)ccc32)cc(OC)c1OC (stereo unspecified),-5,0,3,65*,8,7
COC(=O)c1[nH]c(C)c(/C(O)=C2\C(=O)C(=O)N(CCCN3CCOCC3)C2c2ccccn2)c1C (stereo unspecified),4,1,38*,14,9,0
S=c1sscc1-c1ccccc1,7,0,3,2,-3,-6
CCOc1cc(CNc2ccc3[nH]c(=O)[nH]c3c2)ccc1OCC(=O)NC(C)(C)C,0,-1,-11,11,11,57*
CCOC(=O)C1CCN(C(=O)c2cc3c(-c4ccc(OC)c(OC)c4)nn(C)c3s2)CC1,-1,-6,-2,9,1,34
O=C(NC1(C(F)(F)F)C(=O)Nc2c1c(=O)[nH]c(=O)n2Cc1ccccc1)c1ccc(Cl)cc1Cl (stereo unspecified),0,0,5,/,7,0
CCOC(=O)c1[nH]c(C)c(C(=O)Nc2cc(Cl)ccc2C)c1C,-3,-4,2,/,0,-1
CC(=O)Nc1ccc(-c2ccnc3c2CC(C(=O)NCc2ccco2)O3)cc1 (stereo unspecified),-2,/,13,25,/,5
SMILES,hiPSC survival,CRFR2-BP ag,SKN-1 inh,H9c2 TAG inh,CRFR2-BP antag,Cardio protect
COc1ccccc1[C@H]1C(c2ccccc2)=NN(c2ccccc2)[C@@H]1CO,2,-3,9,2,-3,0
COc1ccc(NC(=O)CN(C)C(=O)C2=COCCO2)cc1,1,2,4,-12,107*,1
CC(C)c1ccc(-c2nc3ccccc3s2)cc1,-1,11,46*,-8,-10,-19
CCOC(=O)COc1cc2c3c(c(=O)oc2cc1C)CCCC3,3,0,-7,0,5,-14
CN(CC(=O)Nc1ccccc1Cl)C(=O)CCc1nc2ccccc2c(=O)[nH]1,0,-1,-1,-3,18,64*
COc1ccc(N2C(=O)CSC23C(=O)N2c4c(cccc43)C(C)=CC2(C)C)cc1 (stereo unspecified),0,-6,-11,/,84*,-11
COc1ccc(CCNC(=O)COc2nsnc2N2CCOCC2)cc1OC,-1,-2,40*,-10,0,-2
CCOc1cc2[nH]c(=O)n(Cc3ccccc3)c(=O)c2cc1OCC,1,-1,-7,-18,71*,-2
CCc1cccc(CC)c1N1C(=O)C2=C(SCCCS2)C1=O,-3,137*,23,-17,-127,-1
O=S1(=O)C[C@@H](N2CCC(Cc3ccccc3)CC2)[C@H](COCc2ccccc2)N1,0,-1,-6,-20,5,-15
CCN(CC)S(=O)(=O)c1cccc(NC(=O)COc2ncnc3sccc23)c1,0,1,6,9,4,-5
Brc1ccc(-c2nn3c(-c4ccco4)nnc3s2)o1,0,-3,2,/,10,94*
CC(C)OC(=O)CSc1nc2cc3c(cc2cc1C#N)OCO3,2,8,34*,21,-9,-2
COc1ccccc1NC(=O)C(C)Sc1nnnn1C (stereo unspecified),-1,1,6,1,5,6
C=CCOC(=O)COc1ccc2c3c(c(=O)oc2c1)CCCC3,-1,2,-14,-4,-6,87*
Cc1ccccc1-c1n[nH]c(=S)n1/N=C/c1c(C)nn(-c2ccccc2)c1C,2,-1,-3,/,71*,-7
Cn1c(=O)c2c(ncn2CC(=O)OCC(=O)c2ccc(Br)cc2)n(C)c1=O,-3,-1,9,1,-19,4
Cc1nc2ccccc2cc1OCc1ccc(Cl)cc1,1,0,89*,/,7,-18
O=C(Nc1ccc([N+](=O)[O-])cc1Cl)c1cc(Cl)ccc1O,-2,61*,17,-8,87*,-42
CCN(C(=O)CN1C(=O)COc2ccc(S(=O)(=O)N3CCCCCC3)cc21)c1cccc(C)c1,0,56*,14,/,-48,5
CCOc1ccc(OCc2ccc(C(=O)N/N=C(\C)c3ccccn3)cc2)cc1,-4,3,3,27,-13,35
COc1ccccc1OCCSc1nc2ccccc2c(=O)[nH]1,-1,0,17,/,-7,66*
